Consider 10 compounds from ChEMBL document CHEMBL3988442, “University of Dundee, Small-Polar-MMV Screening Library” (2021).

Holding throughout (design): scale not given: direction of the effect not stated beside the values
In experiment [1] the target is Protein translocase subunit SecA (Escherichia coli (strain K12)) (UniProt P10408). Kind of experiment: Assay to Identify E. coli SecA ATPase Inhibitors. In kind it is functional. The conditions noted are these: 30 µM.
The target of experiment [2] is T1, Ubiquitin-activating enzyme e1, putative (Leishmania donovani (strain BPK282A1)) (UniProt E9BSI1).
T1 sequence (whole entry): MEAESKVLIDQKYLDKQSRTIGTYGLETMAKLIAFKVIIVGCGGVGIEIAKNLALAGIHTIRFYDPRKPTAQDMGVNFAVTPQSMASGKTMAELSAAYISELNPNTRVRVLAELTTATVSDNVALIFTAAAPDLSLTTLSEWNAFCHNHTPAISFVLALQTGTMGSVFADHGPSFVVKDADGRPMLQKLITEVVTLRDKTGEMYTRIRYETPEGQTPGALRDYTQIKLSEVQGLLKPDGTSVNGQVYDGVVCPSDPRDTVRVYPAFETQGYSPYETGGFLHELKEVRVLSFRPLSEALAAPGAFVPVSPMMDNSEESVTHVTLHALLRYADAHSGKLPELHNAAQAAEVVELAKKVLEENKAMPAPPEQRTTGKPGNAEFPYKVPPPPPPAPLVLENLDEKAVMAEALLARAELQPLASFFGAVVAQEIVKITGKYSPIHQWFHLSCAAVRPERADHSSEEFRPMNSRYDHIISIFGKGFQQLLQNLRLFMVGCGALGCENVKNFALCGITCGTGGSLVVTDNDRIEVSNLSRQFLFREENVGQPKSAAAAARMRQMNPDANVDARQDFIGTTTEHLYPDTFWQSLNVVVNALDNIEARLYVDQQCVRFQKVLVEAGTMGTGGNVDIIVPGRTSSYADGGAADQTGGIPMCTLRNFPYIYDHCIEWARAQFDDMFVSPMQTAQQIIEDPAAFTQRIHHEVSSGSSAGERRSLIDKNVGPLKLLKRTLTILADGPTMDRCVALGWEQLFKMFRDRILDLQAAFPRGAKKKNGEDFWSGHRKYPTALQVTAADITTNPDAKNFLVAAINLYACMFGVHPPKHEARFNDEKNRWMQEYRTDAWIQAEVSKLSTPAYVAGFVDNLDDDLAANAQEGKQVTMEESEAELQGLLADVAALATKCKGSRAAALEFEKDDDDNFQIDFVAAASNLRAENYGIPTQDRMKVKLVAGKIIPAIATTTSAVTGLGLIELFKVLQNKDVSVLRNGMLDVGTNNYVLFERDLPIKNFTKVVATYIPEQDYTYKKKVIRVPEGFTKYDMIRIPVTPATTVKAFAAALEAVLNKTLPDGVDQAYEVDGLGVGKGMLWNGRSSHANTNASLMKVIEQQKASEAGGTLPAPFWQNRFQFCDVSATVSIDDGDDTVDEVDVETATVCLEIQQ
Kind of experiment: Leishmania donovani Ubiquitin Activating Enzyme (LdE1). Format: functional. The following applies: 30 µM.

For experiment [3], the target named is AMP-activated protein kinase, AMPK (Homo sapiens) (UniProt P54646+O43741+P54619+Q9UGJ0+Q9Y478+Q13131+Q9UGI9). Kind of experiment: AMP-dependent Kinase enzyme assay. An in vitro enzyme assay that detects ADP turnover that is directly proportional to AMPK activity. This uses naive AMPK that is activated during the assay with MK-8722. In kind it is functional. The following applies: 30 µM.

Experiment [4] deals with Sialic acid-binding Ig-like lectin 9 (Homo sapiens) (UniProt Q9Y336). As to the kind of experiment: Hs-Siglec9 ALPHAscreen SOP 20170721. The conditions noted are these: 10 µM. Background: In Alpha technology, singlet oxygen from a donor bead excites a nearby acceptor bead.
Sequence of Sialic acid-binding Ig-like lectin 9 (Homo sapiens) (Q9Y336 whole entry): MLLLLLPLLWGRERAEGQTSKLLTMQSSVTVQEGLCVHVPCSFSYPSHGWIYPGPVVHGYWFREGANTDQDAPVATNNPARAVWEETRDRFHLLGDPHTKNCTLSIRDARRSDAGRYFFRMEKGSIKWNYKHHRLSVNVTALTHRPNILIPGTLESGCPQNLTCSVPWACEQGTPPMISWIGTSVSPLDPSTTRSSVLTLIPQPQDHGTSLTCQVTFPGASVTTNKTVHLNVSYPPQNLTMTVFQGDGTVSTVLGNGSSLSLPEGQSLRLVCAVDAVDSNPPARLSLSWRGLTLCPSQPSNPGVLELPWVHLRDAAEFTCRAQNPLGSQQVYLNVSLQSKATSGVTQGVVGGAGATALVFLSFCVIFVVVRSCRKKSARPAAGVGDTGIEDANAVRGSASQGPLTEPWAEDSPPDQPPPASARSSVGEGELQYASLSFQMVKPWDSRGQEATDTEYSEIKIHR
The next experiment relates to Trypanosoma cruzi. Kind of experiment: Trypanosoma cruzi phosphomannomutase and mannose-1-phosphate guanylyltransferase assay. In kind it is functional. The conditions noted are these: 10 µM.
Experiment [5] concerns the target T2, Arginase-2, mitochondrial (Homo sapiens) (UniProt P78540).
T2 sequence (whole entry): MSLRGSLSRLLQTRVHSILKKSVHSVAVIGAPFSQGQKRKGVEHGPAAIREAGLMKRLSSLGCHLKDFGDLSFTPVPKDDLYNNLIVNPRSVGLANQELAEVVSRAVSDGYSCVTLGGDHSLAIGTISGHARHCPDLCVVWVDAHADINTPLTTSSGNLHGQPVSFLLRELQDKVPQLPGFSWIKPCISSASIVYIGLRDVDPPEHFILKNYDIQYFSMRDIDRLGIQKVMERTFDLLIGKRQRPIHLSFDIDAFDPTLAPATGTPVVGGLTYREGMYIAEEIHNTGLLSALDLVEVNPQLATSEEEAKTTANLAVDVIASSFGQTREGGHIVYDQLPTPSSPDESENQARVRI
Kind of experiment: in vitro enzyme assay to detect the production of urea directly proportional to the activity of Arginase II. Also: in the data most compounds retested in dose-response had high values. The following applies: 33.3 µM. In kind it is functional.

In experiment [6] the target is T3, Proteasome subunit beta (Trypanosoma cruzi) (UniProt O96673).
T3 sequence (whole entry): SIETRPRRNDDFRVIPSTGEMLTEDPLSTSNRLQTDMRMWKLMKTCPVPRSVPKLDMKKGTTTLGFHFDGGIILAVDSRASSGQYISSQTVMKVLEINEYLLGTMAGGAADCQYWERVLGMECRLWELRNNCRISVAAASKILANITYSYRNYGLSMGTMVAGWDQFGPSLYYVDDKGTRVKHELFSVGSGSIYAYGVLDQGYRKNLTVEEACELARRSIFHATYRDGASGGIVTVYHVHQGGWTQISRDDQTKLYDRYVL
As to the kind of experiment: Trypanosoma cruzi proteasome chymotrypsin-like activity (TcProtChymo) assay. Also: in the data most compounds retested in dose-response had high values. In kind it is functional. The following applies: 9.37 µM.

The species named for a further experiment is Homo sapiens. Kind of experiment: To identify inhibition of the IFN signalling (Jak-Stat) pathway via expression of an eGFP reporter gene under the control of an IFN-stimulated response element (ISRE) containing MxA promoter. Format: functional. The conditions noted are these: 30 µM.
The target in experiment [7] is T4, Tyrosyl-tRNA synthetase, putative (Trypanosoma cruzi (strain CL Brener)) (UniProt Q4DSP6).
T4 sequence (whole entry): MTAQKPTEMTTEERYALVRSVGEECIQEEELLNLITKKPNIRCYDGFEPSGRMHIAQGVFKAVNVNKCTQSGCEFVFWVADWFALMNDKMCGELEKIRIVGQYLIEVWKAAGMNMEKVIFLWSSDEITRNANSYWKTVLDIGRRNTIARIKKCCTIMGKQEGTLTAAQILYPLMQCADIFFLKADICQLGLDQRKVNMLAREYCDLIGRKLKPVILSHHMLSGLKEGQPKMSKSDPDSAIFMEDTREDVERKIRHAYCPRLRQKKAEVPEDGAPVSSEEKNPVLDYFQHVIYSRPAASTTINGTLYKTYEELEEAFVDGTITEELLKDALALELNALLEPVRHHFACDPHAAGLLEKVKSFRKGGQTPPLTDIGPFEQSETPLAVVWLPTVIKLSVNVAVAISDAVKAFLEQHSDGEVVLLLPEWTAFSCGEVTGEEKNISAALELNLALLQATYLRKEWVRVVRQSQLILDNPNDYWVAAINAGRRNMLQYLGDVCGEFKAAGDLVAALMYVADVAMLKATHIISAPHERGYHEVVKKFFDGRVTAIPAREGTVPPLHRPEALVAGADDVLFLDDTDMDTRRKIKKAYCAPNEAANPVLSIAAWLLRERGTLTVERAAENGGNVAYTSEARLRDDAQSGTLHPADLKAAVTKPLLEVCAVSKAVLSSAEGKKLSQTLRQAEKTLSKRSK
Kind of experiment: Trypanosoma cruzi tyrosyl tRNA synthetase (TcYRS) _High Tyrosine SOP. Also: in the data most compounds retested in dose-response had high values. In kind it is functional. The following applies: 30 µM.

The target in experiment [8] is T4, Tyrosyl-tRNA synthetase, putative (Trypanosoma cruzi (strain CL Brener)). As to the kind of experiment: Trypanosoma cruzi tyrosyl tRNA synthetase (TcYRS) SOP. In kind it is functional. The following applies: 30 µM.
Experiment [9] deals with Chromo domain-containing protein 1 (Saccharomyces cerevisiae (strain ATCC 204508 / S288c) (Baker's yeast)) (UniProt P32657). As to the kind of experiment: ScCHD-1 Enzyme Inhibition Assay. Also: in the data most compounds retested in dose-response had high values. In kind it is functional. The conditions noted are these: 30 µM.
Sequence of Chromo domain-containing protein 1 (Saccharomyces cerevisiae (strain ATCC 204508 / S288c) (Baker's yeast)) (P32657 whole entry, the tested form may be a part): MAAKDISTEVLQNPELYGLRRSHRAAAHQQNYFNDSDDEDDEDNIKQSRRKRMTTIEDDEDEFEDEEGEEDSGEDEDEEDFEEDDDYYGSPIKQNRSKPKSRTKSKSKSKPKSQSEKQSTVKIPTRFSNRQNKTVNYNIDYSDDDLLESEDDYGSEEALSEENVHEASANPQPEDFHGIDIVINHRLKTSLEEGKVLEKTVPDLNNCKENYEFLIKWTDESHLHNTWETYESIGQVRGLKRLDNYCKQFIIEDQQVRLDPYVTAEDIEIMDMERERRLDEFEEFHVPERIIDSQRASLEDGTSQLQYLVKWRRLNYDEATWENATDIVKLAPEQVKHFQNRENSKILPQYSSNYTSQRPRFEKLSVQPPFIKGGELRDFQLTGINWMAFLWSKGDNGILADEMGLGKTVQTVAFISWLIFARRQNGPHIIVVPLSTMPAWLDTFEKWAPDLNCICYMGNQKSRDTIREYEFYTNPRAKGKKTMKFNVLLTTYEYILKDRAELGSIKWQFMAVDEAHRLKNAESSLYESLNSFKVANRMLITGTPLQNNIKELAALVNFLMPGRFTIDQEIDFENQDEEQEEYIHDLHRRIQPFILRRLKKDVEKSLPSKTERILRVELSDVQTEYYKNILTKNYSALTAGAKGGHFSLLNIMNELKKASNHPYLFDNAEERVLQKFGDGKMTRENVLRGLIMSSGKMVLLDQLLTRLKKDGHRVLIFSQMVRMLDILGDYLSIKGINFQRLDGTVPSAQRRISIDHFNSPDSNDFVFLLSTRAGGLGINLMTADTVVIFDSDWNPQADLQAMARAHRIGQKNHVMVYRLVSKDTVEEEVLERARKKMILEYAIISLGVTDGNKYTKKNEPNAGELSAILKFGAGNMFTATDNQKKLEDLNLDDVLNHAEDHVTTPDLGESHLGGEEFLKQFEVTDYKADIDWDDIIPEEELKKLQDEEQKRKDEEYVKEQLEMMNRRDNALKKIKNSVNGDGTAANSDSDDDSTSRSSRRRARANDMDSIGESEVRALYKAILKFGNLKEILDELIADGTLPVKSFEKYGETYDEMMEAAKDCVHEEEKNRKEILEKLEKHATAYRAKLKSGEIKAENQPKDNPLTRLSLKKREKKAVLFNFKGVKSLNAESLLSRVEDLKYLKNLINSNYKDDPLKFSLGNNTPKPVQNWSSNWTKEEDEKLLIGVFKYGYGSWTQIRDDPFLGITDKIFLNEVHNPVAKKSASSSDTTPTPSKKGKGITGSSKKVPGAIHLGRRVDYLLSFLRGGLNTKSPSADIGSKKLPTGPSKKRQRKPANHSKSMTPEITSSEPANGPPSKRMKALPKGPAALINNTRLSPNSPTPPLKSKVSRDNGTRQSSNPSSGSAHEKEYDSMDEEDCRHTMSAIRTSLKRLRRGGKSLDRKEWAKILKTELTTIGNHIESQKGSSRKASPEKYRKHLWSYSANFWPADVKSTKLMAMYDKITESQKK

For some assays here: Results with a measured potency or affinity are listed apart.

Sequence of Protein translocase subunit SecA (Escherichia coli (strain K12)) (P10408 whole entry): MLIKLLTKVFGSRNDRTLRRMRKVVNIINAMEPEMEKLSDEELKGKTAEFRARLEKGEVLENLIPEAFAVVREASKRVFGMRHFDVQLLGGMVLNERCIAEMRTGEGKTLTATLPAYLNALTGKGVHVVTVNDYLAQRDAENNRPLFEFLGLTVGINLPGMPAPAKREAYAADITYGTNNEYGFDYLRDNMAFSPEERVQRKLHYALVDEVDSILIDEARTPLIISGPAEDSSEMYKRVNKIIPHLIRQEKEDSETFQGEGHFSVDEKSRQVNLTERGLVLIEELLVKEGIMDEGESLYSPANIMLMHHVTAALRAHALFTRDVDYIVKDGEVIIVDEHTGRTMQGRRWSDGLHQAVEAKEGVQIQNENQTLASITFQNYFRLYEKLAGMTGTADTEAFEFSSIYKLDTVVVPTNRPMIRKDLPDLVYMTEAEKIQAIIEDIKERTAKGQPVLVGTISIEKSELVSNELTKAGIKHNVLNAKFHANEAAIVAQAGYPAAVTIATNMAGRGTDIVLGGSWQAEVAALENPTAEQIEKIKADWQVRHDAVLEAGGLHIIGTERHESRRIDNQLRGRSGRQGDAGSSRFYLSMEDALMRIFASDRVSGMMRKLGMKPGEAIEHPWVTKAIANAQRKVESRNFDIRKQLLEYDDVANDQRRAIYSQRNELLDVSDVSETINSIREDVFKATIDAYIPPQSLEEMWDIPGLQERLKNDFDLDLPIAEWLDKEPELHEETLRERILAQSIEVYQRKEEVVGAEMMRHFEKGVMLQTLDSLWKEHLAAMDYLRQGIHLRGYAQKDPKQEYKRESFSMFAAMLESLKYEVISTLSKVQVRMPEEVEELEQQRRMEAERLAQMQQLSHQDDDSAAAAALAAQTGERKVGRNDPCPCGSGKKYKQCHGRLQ

`CCn1c(C(=O)N2CCN(C(=O)COC)CC2)cc2ccccc21`: the Percent Effect in [1] is -10.4%; in experiment [2] it was 13%; in experiment [3], -4.96%; in experiment [4] it was 23.8%; with Trypanosoma cruzi, 11.4%; in experiment [5], 2.49%. Also, the Percent Effect in experiment [6] was -0.169%; in the experiment filed under Homo sapiens it was 10.3%; in experiment [7] it was 7.77%; in [8], 21.9%; in experiment [9], -12.3%.
For `Cc1cnn(C2CN(Cc3ccc4c(c3)OCCO4)C2)c1`, the Percent Effect in experiment [1] is -0.648%; in experiment [2], -2.67%; in experiment [3] it was -8.78%; in experiment [4] it was 1.34%; in the experiment with Trypanosoma cruzi, -2.04%; in [5], -1.56%. In addition, the Percent Effect in experiment [6] was 19.9%; in the experiment filed under Homo sapiens, 8.06%; in experiment [7], 8.2%; in [8], 16.1%; in experiment [9], -8.99%.
On to `Cn1cc(C2COC3(CCN(C(=O)c4ccc(F)cc4)CC3)C2)cn1` (stereo not given), for which the Percent Effect is -3.35% in experiment [1]; 8.11% in [2]; 6.34% in experiment [3]; -3.51% in experiment [4]; -2.25% in the experiment on Trypanosoma cruzi; 7.33% in [5]. The Percent Effect is 19.9% in experiment [6]; -15% in the experiment listed under Homo sapiens; 2.16% in experiment [7]; 17.9% in [8]; 2.2% in experiment [9].
As to `CCn1cc(NC(=O)NCC(c2cccc(F)c2)N(C)C)cn1` (stereo not given), the Percent Effect is 0.401% in experiment [1]; 13.2% in experiment [2]; 0.674% in experiment [3]; 6.49% in [4]; -0.752% in the experiment on Trypanosoma cruzi; 0.383% in experiment [5]. Moreover, the Percent Effect in [6] was 4.68%; in the experiment listed under Homo sapiens, -12.5%; in experiment [7], 11.3%; in [8], 21.9%; in experiment [9] it was -5.78%.
Regarding `CN(CC(=O)N1CCCC1Cn1cccn1)c1cnccn1` (stereo not given), the Percent Effect in [1] is -5.14%; in experiment [2] it was 0%; in [3], 0.965%; in experiment [4], 10.7%; with Trypanosoma cruzi, -1.6%; in [5], -1.9%. Further, the Percent Effect in experiment [6] is -0.901%; in the experiment listed under Homo sapiens, 15.8%; in [7] it was -2.46%; in experiment [8], -1.27%; in experiment [9] it was -2.89%.
Turning to `Cc1nc(C2CCCN2CCCS(=O)(=O)N(C)C)no1` (stereo not given), the Percent Effect in experiment [1] is -4.22%; in [2], 28.9%; in experiment [3] it was -4.98%; in experiment [4], -5.59%; in the experiment with Trypanosoma cruzi it was 2.26%; in experiment [5] it was -0.383%. Moreover, the Percent Effect in experiment [6] is 13.4%; in the experiment filed under Homo sapiens, 10.9%; in experiment [7], -5.39%; in experiment [8] it was 17.1%; in [9], -9.28%.
In the case of `CC(NC(=O)CCCOc1ccccc1Cl)c1ccncc1` (stereo not given), the Percent Effect in [1] was -5.33%; in [2] it was 0%; in experiment [3], 2.41%; in experiment [4], 0.805%; in the experiment with Trypanosoma cruzi, -8.42%; in experiment [5], -2.27%. Also, the Percent Effect in experiment [6] is 6.39%; in the experiment listed under Homo sapiens, 27.7%; in [7] it was -2.15%; in experiment [8] it was 2.5%; in experiment [9] it was 110%.
As to `Cc1nc(C)n(CC2CCCN(CC(=O)Nc3nncs3)C2)n1` (stereo not given), the Percent Effect in experiment [1] was -2.17%; in experiment [2], -2.63%; in experiment [3], 3.08%; in experiment [4], 5.75%; in the experiment with Trypanosoma cruzi, -2.26%; in [5], -1.15%. Also, the Percent Effect is 4.84% in experiment [6]; -3.5% in the experiment filed under Homo sapiens; 1.47% in [7]; 0% in [8]; -0.768% in experiment [9].
On to `COc1ccc(C)cc1CN1CCCC1c1noc(C2CC2)n1` (stereo not given), for which the Percent Effect in [1] was -1.46%; in experiment [2], -2.7%; in [3] it was -7.59%; in [4], -1.73%; in the experiment with Trypanosoma cruzi, 5.85%; in experiment [5] it was -9.8%. The Percent Effect was 18.7% in experiment [6]; 67.4% in the experiment filed under Homo sapiens; 9.9% in experiment [7]; 18.3% in experiment [8]; -3.74% in [9].
Regarding `CNc1cc(C)nc(C2CN(Cc3ccc(C)nc3)CCO2)c1` (stereo not given), the Percent Effect in [1] was -2.49%; in experiment [2] it was 4.05%; in experiment [3], 9.63%; in experiment [4], -3.85%; in the experiment on Trypanosoma cruzi it was -1.19%; in experiment [5], -0.696%. The Percent Effect in [6] was 4.84%; in the experiment filed under Homo sapiens it was 0.717%; in experiment [7], 3.23%; in experiment [8], 3.9%; in [9], -10.8%.
